Some of the results follow. The hit rate among all sequences tested is not known here.
Target: furin, P09958
Experiment: furin cleavage Z-score vs untreated control; higher = more cleavage, active = 3.5 or more, inactive = 1 or less, 8 variable residues between constant flanks
Procedure, shortened: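 The cleavage Z-score is the log read count relative to furin-free reactions, lowess-adjusted and scaled by median absolute deviation. Counts came from sequencing DNA released from bead-bound 8-mer peptide–cDNA fusions after digestion with purified furin for 7.5, 15 or 30 min.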
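Also: purified furin at 1:10 enzyme:substrate in 50 mM HEPES pH 7.5.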

furin, P09958, sequence (P09958 whole entry): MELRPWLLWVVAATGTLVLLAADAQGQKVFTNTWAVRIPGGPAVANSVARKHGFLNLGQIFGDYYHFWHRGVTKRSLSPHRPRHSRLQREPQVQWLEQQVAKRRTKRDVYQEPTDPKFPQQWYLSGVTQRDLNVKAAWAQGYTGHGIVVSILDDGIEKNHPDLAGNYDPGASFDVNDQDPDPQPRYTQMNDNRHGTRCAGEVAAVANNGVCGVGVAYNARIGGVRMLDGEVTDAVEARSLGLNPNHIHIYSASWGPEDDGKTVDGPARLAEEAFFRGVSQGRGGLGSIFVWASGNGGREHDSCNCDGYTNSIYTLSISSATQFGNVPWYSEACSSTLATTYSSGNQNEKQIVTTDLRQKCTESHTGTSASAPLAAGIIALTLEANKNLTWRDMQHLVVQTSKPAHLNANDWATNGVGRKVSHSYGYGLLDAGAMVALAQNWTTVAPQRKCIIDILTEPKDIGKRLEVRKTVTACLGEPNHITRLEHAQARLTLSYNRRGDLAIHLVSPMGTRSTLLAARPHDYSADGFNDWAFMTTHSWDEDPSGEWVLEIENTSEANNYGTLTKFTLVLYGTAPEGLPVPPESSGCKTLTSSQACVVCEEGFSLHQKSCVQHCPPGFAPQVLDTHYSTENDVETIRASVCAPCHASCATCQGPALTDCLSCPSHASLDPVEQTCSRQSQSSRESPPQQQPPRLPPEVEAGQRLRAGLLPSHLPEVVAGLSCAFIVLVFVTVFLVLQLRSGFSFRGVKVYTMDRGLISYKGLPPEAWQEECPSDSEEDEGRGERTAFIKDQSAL

B1: HC1674 (peptide)
chain: CAKEECSQHLAGNASASA
B1 was tested, and the “furin cleavage Z-score” value (7.5 min) was 0.0836 (inactive), the “furin cleavage Z-score” value (15 min) was -0.555 (inactive) and the “furin cleavage Z-score” value (30 min) was 1.98.

B2: FS-2849 (peptide)
chain: CARYKRPGLPAGNASASA
In the case of B2, the “furin cleavage Z-score” value (7.5 min) is reported as -0.56 (inactive), the “furin cleavage Z-score” value (15 min) is reported as 0.396 (inactive) and the “furin cleavage Z-score” value (30 min) is reported as 1.9.

B3: HC1039 (peptide)
chain: CALETFWAKHAGNASASA
For B3, the “furin cleavage Z-score” value (7.5 min) was -0.932 (inactive), the “furin cleavage Z-score” value (15 min) was -0.375 (inactive) and the “furin cleavage Z-score” value (30 min) was 0.0766 (inactive).

B4: FS-2848 (peptide)
chain: CARYKRHFKLAGNASASA
B4 was tested, and the “furin cleavage Z-score” value (7.5 min) was 1.05, the “furin cleavage Z-score” value (15 min) was 2.24 and the “furin cleavage Z-score” value (30 min) was 5.27 (active).

B5: FS-2112 (peptide)
chain: CARYKRWRKHAGNASASA
B5 was tested, and the “furin cleavage Z-score” value (7.5 min) was 4.44 (active), the “furin cleavage Z-score” value (15 min) was 6.03 (active) and the “furin cleavage Z-score” value (30 min) was 5.36 (active).

B6: HC1846 (peptide)
chain: CATMPCSGSWAGNASASA
For B6, the “furin cleavage Z-score” value (7.5 min) was -0.28 (inactive), the “furin cleavage Z-score” value (15 min) was -1.3 (inactive) and the “furin cleavage Z-score” value (30 min) was -0.468 (inactive).

B7: FS-1455 (peptide)
chain: CAGCGRICRDAGNASASA
In the case of B7, the “furin cleavage Z-score” value (7.5 min) is reported as 1.57, the “furin cleavage Z-score” value (15 min) is reported as 3.73 (active) and the “furin cleavage Z-score” value (30 min) is reported as 3.06.

B8: FS-2648 (peptide)
chain: CARARRHAADAGNASASA
For B8, the “furin cleavage Z-score” value (7.5 min) was 12.4 (active), the “furin cleavage Z-score” value (15 min) was 14.4 (active) and the “furin cleavage Z-score” value (30 min) was 8.89 (active).

B9: FS-2644 (peptide)
chain: CARARRFAQIAGNASASA
For B9, the “furin cleavage Z-score” value (7.5 min) was 1.75, the “furin cleavage Z-score” value (15 min) was 2.84 and the “furin cleavage Z-score” value (30 min) was 5.09 (active).

B10: FS-2547 (peptide)
chain: CARARRFCRDAGNASASA
For B10, the “furin cleavage Z-score” value (7.5 min) was 11.3 (active), the “furin cleavage Z-score” value (15 min) was 11.2 (active) and the “furin cleavage Z-score” value (30 min) was 8.57 (active).

B11: FS-1683 (peptide)
chain: CARARRFSGLAGNASASA
B11 was tested, and the “furin cleavage Z-score” value (7.5 min) was -0.486 (inactive), the “furin cleavage Z-score” value (15 min) was -0.258 (inactive) and the “furin cleavage Z-score” value (30 min) was 0.853 (inactive).

B12: FS-1848 (peptide)
chain: CARARRPHFDAGNASASA
B12 was tested, and the “furin cleavage Z-score” value (7.5 min) was -1.25 (inactive), the “furin cleavage Z-score” value (15 min) was -0.201 (inactive) and the “furin cleavage Z-score” value (30 min) was 0.259 (inactive).

B13: HC985 (peptide)
chain: CAMSADLEVVAGNASASA
For B13, the “furin cleavage Z-score” value (7.5 min) was -0.119 (inactive), the “furin cleavage Z-score” value (15 min) was 0.307 (inactive) and the “furin cleavage Z-score” value (30 min) was -0.651 (inactive).

B14: HC1592 (peptide)
chain: CALDCEIYGAAGNASASA
In the case of B14, the “furin cleavage Z-score” value (7.5 min) is reported as -0.215 (inactive), the “furin cleavage Z-score” value (15 min) is reported as -0.505 (inactive) and the “furin cleavage Z-score” value (30 min) is reported as -1.05 (inactive).

B15: HC384 (peptide)
chain: CAFNSSGCPEAGNASASA
B15 was tested, and the “furin cleavage Z-score” value (7.5 min) was -0.864 (inactive), the “furin cleavage Z-score” value (15 min) was -1.69 (inactive) and the “furin cleavage Z-score” value (30 min) was -0.153 (inactive).

B16: HC1103 (peptide)
chain: CAAILSPGALAGNASASA
With B16 the “furin cleavage Z-score” value (7.5 min) was 0.122 (inactive), the “furin cleavage Z-score” value (15 min) was -1.5 (inactive) and the “furin cleavage Z-score” value (30 min) was -0.137 (inactive).

B17: HC983 (peptide)
chain: CAIMTCMSADAGNASASA
For B17, the “furin cleavage Z-score” value (7.5 min) was -1.36 (inactive), the “furin cleavage Z-score” value (15 min) was 0.0813 (inactive) and the “furin cleavage Z-score” value (30 min) was -2.62 (inactive).

B18: HC1401 (peptide)
chain: CADSHYQDVLAGNASASA
In the case of B18, the “furin cleavage Z-score” value (7.5 min) is reported as -0.596 (inactive), the “furin cleavage Z-score” value (15 min) is reported as -0.846 (inactive) and the “furin cleavage Z-score” value (30 min) is reported as 0.188 (inactive).

B19: HC2299 (peptide)
chain: CADPEVVTSTAGNASASA
With B19 the “furin cleavage Z-score” value (7.5 min) was -0.751 (inactive), the “furin cleavage Z-score” value (15 min) was -0.261 (inactive) and the “furin cleavage Z-score” value (30 min) was -0.557 (inactive).

B20: HC2219 (peptide)
chain: CAEVVTSPWVAGNASASA
With B20 the “furin cleavage Z-score” value (7.5 min) was -0.287 (inactive), the “furin cleavage Z-score” value (15 min) was -0.0163 (inactive) and the “furin cleavage Z-score” value (30 min) was 0.0529 (inactive).

B21: HC2354 (peptide)
chain: CAEVKCHRPSAGNASASA
For B21, the “furin cleavage Z-score” value (7.5 min) was 0.191 (inactive), the “furin cleavage Z-score” value (15 min) was -0.204 (inactive) and the “furin cleavage Z-score” value (30 min) was 1.45.

B22: FS-2480 (peptide)
chain: CARARRHSDGAGNASASA
With B22 the “furin cleavage Z-score” value (7.5 min) was 6.39 (active), the “furin cleavage Z-score” value (15 min) was 6.07 (active) and the “furin cleavage Z-score” value (30 min) was 5.39 (active).

B23: HC1285 (peptide)
chain: CAKVVILDSFAGNASASA
In the case of B23, the “furin cleavage Z-score” value (7.5 min) is reported as -0.496 (inactive), the “furin cleavage Z-score” value (15 min) is reported as -1.22 (inactive) and the “furin cleavage Z-score” value (30 min) is reported as -0.351 (inactive).

B24: HC1122 (peptide)
chain: CAASRGNHVSAGNASASA
B24 was tested, and the “furin cleavage Z-score” value (7.5 min) was 1.32, the “furin cleavage Z-score” value (15 min) was 0.577 (inactive) and the “furin cleavage Z-score” value (30 min) was 1.1.
